# ssDAF12 agonist: S. stercoralis DAF-12 nuclear receptor activators, primary screen, cell-based, luminescence, HEK293, GRIP1 co-expression, lit1-tk-luc; 1% of 370,000 active; Nuclear hormone receptor DAF-12 (Strongyloides stercoralis); activation, % at 6.8 µM; HEK293 ssDAF-12/GRIP1 lit1-tk-luc reporter; % of 3 µM dafachronic acid response;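 active = activation above the mean over all tested compounds plus 3 SD, cut at about 0.9% in these data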;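 note: 0% = DMSO-only wells and 100% = 3 µM delta7-dafachronic acid wells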
# DAX1 inh-1: DAX1 (NR0B1) inhibitors on StAR promoter, primary screen, cell-based, luminescence, SF-1 (NR5A1), full-length DAX-1 | 1.1% of 370,000 active | inhibition, % at 6.8 µM | HEK293T StAR-luciferase reporter, SF-1/DAX-1 repression relief;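 active = inhibition above the mean over all tested compounds plus 3 SD, cut at about 3.6% in these data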;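 note: 0% = DAX-1 cells with DMSO and 100% = cells lacking DAX-1 with DMSO; higher inhibition means more luminescence from relief of DAX-1 repression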
# DAX1 inh-2: DAX1 (NR0B1) inhibitors, primary screen, cell-based, HEK293, Gal4-DAX1, luciferase luminescence; 0.99% of 340,000 active; inhibition, % at 6.75 µM; HEK293 Gal4-DAX1 luciferase reporter; Nuclear receptor subfamily 0 group B member 1 (Homo sapiens), P51843;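 active = inhibition above the mean over all tested compounds plus 3 SD, cut at about 4.2% in these data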;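 note: 0% = DAX1-transfected cells with DMSO and 100% = empty-vector control cells with DMSO; inhibition shows as a rise in luminescence from relieved DAX1 repression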
# hgDAF-12 ag: H. glycines DAF-12 receptor agonists, primary screen, cell-based, luminescence, HEK293, GAL4 fusion, UAS-luciferase. HEK293 GAL4-hgDAF12 UAS-luciferase reporter, agonist luminescence; normalized to butyrate control. activation, % at 6.8 µM. 1.8% of 370,000 active. AID 687014, 2013;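 active = activation above a cutoff set at the mean of all screened compounds plus 3 SD, cut at about 10% in these data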;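 note: 0% = DMSO wells and 100% = sodium butyrate wells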
# hcDAF12 agonist: H. contortus DAF-12 nuclear receptor activators, primary screen, cell-based, luminescence, HEK293, lit1-tk-luc reporter; HEK293 hcDAF-12 lit1-tk-luc reporter; 0% DMSO, 100% Δ7-dafachronic acid; AID 652067, 2013; 1.4% of 370,000 active; activation, % at 6.8 µM;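 active = activation above the mean of all tested compounds plus 3 SD, cut at about 5.5% in these data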;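 note: 100% = response to 3 µM Δ7-dafachronic acid high control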
# FXN GAA850 act: FXN promoter activators, primary screen, cell-based, luciferase luminescence, HEK293 lucGAA850; HEK293 lucGAA850 FXN promoter luciferase reporter, 24 h; percent of 10 µM SAHA response; activation, % at 6 µM; 0.56% of 360,000 active;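 active = activation above the average of all compounds screened plus 3 SD, cutoff fixed separately per campaign, cut at about 7.5% in these data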;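 note: 0% = DMSO wells and 100% = 10 µM SAHA wells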
# GAA30 FXN cntr: GAA30 FXN promoter activators, confirmation, counter-screen for GAA850 frataxin promoter activator project, cell-based, luminescence, HEK293, lucGAA30, triplicate | shares compounds with FXN GAA850 act | HEK293 lucGAA30 FXN promoter luciferase, 24 h; DMSO = 0%, 5 µM ipriflavone = 100% | activation, % at 6 µM | 66% of 1,900 active;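 active = mean activation above the mean of solvent-only control wells plus 3 SD, cut at about 22% in these data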;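 note: counterscreen of GAA850 promoter hits where activity marks nonselective or luminescence artifacts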
# FXN GAA850 conf: FXN GAA850 promoter activators in reporter cells, confirmation, cell-based, luminescence, HEK293 lucGAA850, triplicate | shares compounds with FXN GAA850 act | HEK293 lucGAA850 FXN promoter luciferase reporter, 24 h; 100% = activation by SAHA | activation, % at 6 µM | 86% of 1,900 active | AID 588351, 2011;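 active = mean activation above a set limit taken from the primary screen, cut at about 8% in these data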;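 note: 0% = DMSO wells and 100% = 10 µM SAHA wells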
# DAX1 inh confirm: DAX1 (NR0B1) inhibitors relieving SF-1 repression, confirmation, cell-based, luminescence, HEK293T, full-length DAX-1, SF-1 activated StAR promoter; 87% of 2,400 active; AID 652134, 2013; HEK293T StAR-promoter luciferase reporter, SF-1/DAX-1 repression; inhibition, % at 6.8 µM; shares compounds with DAX1 inh-1;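 active = inhibition above the average of every tested compound plus 3 SD, cut at about 3.8% in these data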;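 note: 0% = DAX-1 cells with DMSO and 100% = no DAX-1 control cells with DMSO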
# SF1 AF2mut Luc: StAR reporter signal changes without DAX1, counter-screen for DAX1 inhibitor project, cell-based, luminescence, AF-2 mutant SF-1, transactivation; shares compounds with DAX1 inh-1; HEK293 StAR-luciferase, SF-1 AF2 mutant; inhibition, % at 6.8 µM; 78% of 2,400 active; AID 652136, 2013;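 active = inhibition above the mean of all tested compounds plus 3 SD, cut at about 3% in these data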;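 note: 0% = DAX-1 transfected cells with DMSO and 100% = cells without DAX-1 with DMSO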
# hgDAF12 conf: H. glycines DAF-12 receptor agonists, confirmation, cell-based, luminescence, HEK293, GAL4-LBD fusion; shares compounds with hgDAF-12 ag; HEK293 GAL4-hgDAF12 luciferase reporter, agonist mode; percent of butyrate response; activation, % at 6.8 µM; 80% of 3,300 active; AID 743050, 2013;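 active = mean activation over triplicate wells above the hit cutoff derived from the earlier primary screen, cut at about 11% in these data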;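 note: 0% = DMSO low control and 100% = 2 mM sodium butyrate high control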
# LXRb DAF12 ctr: LXR agonists, Gal4 luciferase reporter, confirmation, counter-screen for hgDAF-12 agonist project, cell-based, luminescence, HEK293, H. glycines campaign; shares compounds with hgDAF-12 ag; 24 h; activation, % at 6.8 µM; 3,300 tested, under 10 active; AID 743051, 2013;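 active = mean activation of the triplicate above a set limit carried over from the primary screen, none filed active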
# Target sequence (P55055 whole entry, looked up, the tested form may be a part): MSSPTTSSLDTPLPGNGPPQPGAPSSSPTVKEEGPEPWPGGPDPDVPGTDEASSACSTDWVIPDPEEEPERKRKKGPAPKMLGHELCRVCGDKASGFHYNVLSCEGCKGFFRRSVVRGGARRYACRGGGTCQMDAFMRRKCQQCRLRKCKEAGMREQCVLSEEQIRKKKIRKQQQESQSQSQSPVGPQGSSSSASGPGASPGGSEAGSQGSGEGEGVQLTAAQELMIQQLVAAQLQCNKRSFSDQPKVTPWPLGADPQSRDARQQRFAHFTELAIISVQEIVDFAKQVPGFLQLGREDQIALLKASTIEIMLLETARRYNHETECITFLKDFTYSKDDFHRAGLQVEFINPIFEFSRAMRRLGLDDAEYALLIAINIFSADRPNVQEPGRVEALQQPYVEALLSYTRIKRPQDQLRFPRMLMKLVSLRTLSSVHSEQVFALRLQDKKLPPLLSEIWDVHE
# * hit, by the source's call; · = no result shown. A selection: hits, their analogues and other compounds. The true share with any hit is near 4.5%.
SMILES,ssDAF12 agonist,DAX1 inh-1,DAX1 inh-2,hgDAF-12 ag,hcDAF12 agonist,FXN GAA850 act,GAA30 FXN cntr,FXN GAA850 conf,DAX1 inh confirm,SF1 AF2mut Luc,hgDAF12 conf,LXRb DAF12 ctr
CCOC(=O)[C@]12CCCC=C1N(Cc1ccc(OC)cc1)C(=O)[C@@H]2CC(=O)NCc1cccc2ccccc12,-1.2,-0.8,·,-2.8,-3.4,·,·,·,·,·,·,·
O=C(N/N=C/c1cc(Br)ccc1O)c1cccc(N2CCCC2=O)c1,-1.5,-1.8,2.0,-9.5,-2.4,-3.5,·,·,·,·,·,·
CC(=Nc1ccc(Br)cc1)c1sc2ccccc2c1O,0.0,1.9,3.7,13.3*,6.0*,7.9*,116.0*,36.2*,·,·,20.5*,1.1
CCOC(=O)c1cnc(SCc2ccccc2)nc1N,-0.6,5.4*,2.6,16.1*,3.8,9.9*,117.3*,39.2*,10.4*,6.6*,16.0*,0.9
NNC(=O)c1cccc(COc2ccc3c(c2)CCC3)c1,0.5,4.9*,-5.0,22.0*,5.2,9.2*,124.9*,42.2*,14.8*,5.1*,21.6*,1.2

# Assay outcomes (PubChem BioAssay)
